Assay results published in PubChem BioAssay (NCATS).
“And” between values parts separate entries of the source, which are not always exact repeats. Equal values may be shown once. Inconclusive results are not listed. A number with no mark means an inactive call. The source made the active and inactive calls. Calls follow the shape of the dose curve; as a rule, active = well fitted curve in the direction sought with a large enough effect; inconclusive = small, poorly fitted or top-dose-only effect, or another doubt; inactive = no such curve, though single readings can be large or run the other way.

Experiment: qHTS Assay for Identifying Gametocytocidal Compounds (AID 743244);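 as to max response: actives lower the fluorescent signal which means gametocytes are killed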
Settings: P. falciparum 3D7 stage III-V gametocytes, alamarBlue, 72 h; max response: hits give low values
In short: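 P. falciparum 3D7 stage III–V gametocytes (20,000 cells/well) were exposed to compounds for 72 h at 37 °C, 5% CO2. AlamarBlue was then added for 24 h; decreased resorufin fluorescence (Ex 525/Em 598 nm) indicated loss of viability.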
% is scaled to controls: 0 for no effect and ±100 for the full control effect; potency is read from the fitted curve at half-maximal effect.

SMILES	max response	Potency
N[C@@H](Cc1cc(I)c(O)c(I)c1)C(=O)O	18.2%	
CC(=O)Nc1c(I)c(NC(C)=O)c(I)c(C(=O)O)c1I	-5.52%	
O=C(O)[C@H](O)[C@@H](O)[C@H](O[C@@H]1O[C@H](CO)[C@H](O)[C@H](O)[C@H]1O)[C@H](O)CO	-7.07%	
Nc1c(NC/C=C\COc2cc(CN3CCCCC3)ccn2)c(=O)c1=O	-0.695%	
OCc1cccnc1	-22.7%	
O=P(O)(O)OCC(O)CO (stereo not drawn)	11.3%	
CC(CCc1ccc2c(c1)OCO2)NN (stereo not drawn)	15.4%	
CC(=O)Nc1ccn(C2COC(COC(=O)c3ccccc3)O2)c(=O)n1 (stereo not drawn)	-5.34%	
CC(C)(C)c1nnc(NS(=O)(=O)c2ccccc2)s1	0.521%	
O=C(Nc1ccc(S(=O)(=O)N2CCOCC2)cc1)c1cc(Cl)ccc1NS(=O)(=O)c1ccc(Cl)s1	15.3%	
C[C@H](CN1CCCC1)C(=O)c1ccc(C(F)(F)F)cc1	15.3%	
Cc1cc(OCCOCC[N+](C)(C)Cc2ccccc2)ccc1C(C)(C)CC(C)(C)C		7.08 µM (active)
Cc1nc([N+](=O)[O-])cn1-c1ccc([N+](=O)[O-])cc1	9.29%	
COc1c(C)c2c(c(O)c1C/C=C(\C)CCC(=O)OCCN1CCOCC1)C(=O)OC2	2.71%	
CO[C@]1(NC(=O)CSC(F)F)C(=O)N2C(C(=O)O)=C(CSc3nnnn3CCO)CO[C@H]21	19.9%	
N#C/C(=C1/SC[C@@H](c2ccc(Cl)cc2Cl)S1)n1ccnc1	8.83% and -5.83% and 7.31%	
O=C(O)Cc1ccccc1Oc1ccc(Cl)cc1Cl	10.5%	

SMILES	max response	Potency
C[C@H]1C[C@H]2[C@@H]3CCC4=CC(=O)C=C[C@]4(C)[C@H]3C(=O)C[C@]2(C)[C@@]1(O)C(=O)CO	-0.729%	
Nc1nnnn1-c1ccccc1	2.05%	
CC(=O)Nc1ccc(S(=O)(=O)Nc2cc(C)on2)cc1	3.06%	
CSCC[C@H](NC(=O)[C@H](Cc1c[nH]c2ccccc12)NC(=O)CCNC(=O)OC(C)(C)C)C(=O)N[C@@H](CC(=O)O)C(=O)N[C@@H](Cc1ccccc1)C(N)=O	-18.5%	
CN1CCC(N(Cc2cccs2)c2ccccc2)CC1	8.89%	
CCC(C(=O)NC(=O)NC(C)=O)c1ccccc1 (stereo not drawn)	-11.8%	
O=C1CC[C@H](C(=O)N2CCCCC2)N1	-15.9%	
O=C(OCC(COC(=O)c1cccnc1)(COC(=O)c1cccnc1)COC(=O)c1cccnc1)c1cccnc1	13.3%	
O=C(O)CCC(=O)OC[C@@H](NC(=O)C(Cl)Cl)[C@H](O)c1ccc([N+](=O)[O-])cc1	-4.91%	
C=CCOc1cc(Cl)ccc1C(=O)NCCN(CC)CC	9.51%	
CO/N=C(/C(=O)N[C@@H]1C(=O)N2C(C(=O)O)=C(Cn3nnc(C)n3)CS[C@H]12)c1csc(N)n1	-11.7%	
Cc1cc(O)c2c(O)c3c(O)cccc3cc2c1	12.2%	
CO/N=C(/C(=O)N[C@@H]1C(=O)N2C(C(=O)OCOC(=O)C(C)(C)C)=C(C)CS[C@H]12)c1csc(N)n1	-0.603%	
CC(C(=O)O)c1ccc(/C=C2\CCCCC2=O)cc1 (stereo not drawn)	-9.38%	
CCCCCC(=O)O[C@]1(C(C)=O)CC[C@H]2[C@@H]3CCC4=CC(=O)CC[C@]4(C)[C@H]3CC[C@@]21C	7.11%	
COC(=O)C1=C(C)NC(COC(N)=O)=C(C(=O)OC(C)C)C1c1cccc(Cl)c1Cl (stereo not drawn)	-16.2%	
